PrP UTR inh: inhibition of PrP 5' UTR reporter expression | 340,000 tested, 0.35% active | AID 488862 | cell-based PrP 5' UTR mRNA reporter, plate reader | inhibition, % (test concentration not listed); in the data active = inhibition above about 52%
PfHsp40 rescue: compounds rescuing yeast from Plasmodium falciparum HSP40 toxicity | S. cerevisiae expressing PfHsp40, growth rescue, ATP luminescence | growth rescue, % at 12.5 µM | 340,000 tested, 0.68% active | AID 504582; in the data active = growth rescue above about 28%, passing the limit was not always enough;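 also: yeast W303a lacking pdr1 and pdr3 grown in galactose medium; growth measured after three days at 30 °C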
PrPC surface inh: reduces human prion protein on the cell surface. AID 720596. inhibition, % at 13.8 µM. cell surface PrPC, TR-FRET read-out. P04156. 370,000 tested, 0.43% active; in the data active = inhibition above about 24%
BJeLR viability: kills HRASV12-expressing BJeLR cells; BJeLR (HRASV12) viability, CellTiter-Glo ATP luminescence, 48 h; inhibition, % (concentration not given with the values); 300,000 tested, 0.17% active; AID 1554; in the data active = inhibition above about 50%
RecA splice inh: blocks M. tuberculosis RecA intein splicing. P9WHJ3. cell-free RecA intein splicing, fluorescence. inhibition, % (no concentration beside the values). 290,000 tested, 0.75% active; in the data active = inhibition above about 30%
Target sequence (P9WHJ3 whole entry, looked up, canonical isoform): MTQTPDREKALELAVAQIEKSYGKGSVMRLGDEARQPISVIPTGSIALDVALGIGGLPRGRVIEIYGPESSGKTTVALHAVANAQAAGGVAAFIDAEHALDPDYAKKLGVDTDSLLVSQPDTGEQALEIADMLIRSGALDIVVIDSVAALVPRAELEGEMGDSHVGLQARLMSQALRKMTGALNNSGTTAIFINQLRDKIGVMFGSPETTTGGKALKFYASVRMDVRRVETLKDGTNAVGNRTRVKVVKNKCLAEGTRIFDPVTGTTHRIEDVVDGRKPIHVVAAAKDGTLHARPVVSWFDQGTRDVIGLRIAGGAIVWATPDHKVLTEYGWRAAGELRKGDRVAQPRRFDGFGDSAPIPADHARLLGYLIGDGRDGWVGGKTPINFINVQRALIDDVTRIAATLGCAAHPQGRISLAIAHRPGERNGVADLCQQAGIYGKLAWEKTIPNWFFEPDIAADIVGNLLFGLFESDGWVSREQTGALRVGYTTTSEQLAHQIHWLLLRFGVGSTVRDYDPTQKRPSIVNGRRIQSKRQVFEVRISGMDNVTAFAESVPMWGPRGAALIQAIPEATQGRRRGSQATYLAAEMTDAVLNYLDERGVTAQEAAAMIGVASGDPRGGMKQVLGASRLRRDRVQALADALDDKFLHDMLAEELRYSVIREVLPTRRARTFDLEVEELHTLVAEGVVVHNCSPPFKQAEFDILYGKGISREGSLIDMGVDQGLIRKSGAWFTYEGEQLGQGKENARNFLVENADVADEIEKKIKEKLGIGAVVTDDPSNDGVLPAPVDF
SSB-PriA inh: inhibitors of Klebsiella pneumoniae PriA binding to SSB C-terminal tail; AlphaScreen SSBct-PriA binding, biotinylated peptide; inhibition, % at 33 µM; 430,000 tested, 0.6% active; in the data active = inhibition mostly above about 37%, no sharp cut-off; inactive = mostly below about 20%
Each line names hits and unclear results; the compound was inactive in the other large screens; ! = not confirmed by another sample. The list is not random: actives were taken first. Their share in the collection is about 1.9%.

O=C1CCCC(c2ccccc2)N1 (stereo not drawn)	none
CSc1ccccc1C(=O)Nc1nc(-c2ccccn2)cs1	SSB-PriA inh 106 (no result: PrP UTR inh, PfHsp40 rescue, PrPC surface inh, BJeLR viability, RecA splice inh)
O=C(Nc1nc(-c2ccco2)cs1)c1ccccc1	none
O=c1ccc2ccccc2c2ccccc12	none (no result: PrP UTR inh, PfHsp40 rescue, BJeLR viability, RecA splice inh, SSB-PriA inh)
Cc1ccc([N+](=O)[O-])cc1S(=O)(=O)Nc1ccc(-c2cn3c(n2)SCC3)cc1	SSB-PriA inh 39 (no result: PrP UTR inh, PfHsp40 rescue, PrPC surface inh, BJeLR viability, RecA splice inh)
O=C(Nc1ccccn1)c1cc(OCc2ccccc2)no1	none (no result: PrP UTR inh, PfHsp40 rescue, PrPC surface inh, BJeLR viability, RecA splice inh)
Cc1ccc(NC(=O)/C=C/c2ccc([N+](=O)[O-])s2)cc1	BJeLR viability 59
CON=Cc1ccc(N2CCCC2)c([N+](=O)[O-])c1	SSB-PriA inh 39 (no result: PrP UTR inh, PfHsp40 rescue, PrPC surface inh, BJeLR viability, RecA splice inh)
O=C(c1ccc([N+](=O)[O-])o1)N1CCc2ccccc2C1	PfHsp40 rescue 53
CC(=O)Nc1ccc(C(=O)Nc2nc(-c3ccccn3)cs2)cc1	SSB-PriA inh 78
CCOc1ccc(C2C(C#N)=C(N)Oc3nc[nH]c(=O)c32)cc1 (stereo not drawn)	none
Cc1c(C(=O)N2Cc3cnc(N4CCOCC4)nc3C2)cnn1-c1ccccc1	none (no result: PrP UTR inh, PfHsp40 rescue, PrPC surface inh, BJeLR viability, RecA splice inh)
COc1ccc(C(=O)/C=C2\C(=O)Nc3ccc(Br)cc32)cc1	none (no result: BJeLR viability, RecA splice inh)
COc1cc2c(cc1OC)C(COc1ccc([N+](=O)[O-])cc1)N(C(=O)c1ccc(S(=O)(=O)N3CCCC3)cc1)CC2 (stereo not drawn)	none (no result: PrP UTR inh, PfHsp40 rescue, PrPC surface inh, BJeLR viability, RecA splice inh)
CCCN1CCCc2cc(CCNC(=O)c3ccc(OC)cc3)ccc21	SSB-PriA inh 74 (no result: PrP UTR inh, PfHsp40 rescue, PrPC surface inh, BJeLR viability, RecA splice inh)
COc1ccccc1CCNC(=O)c1cc(=O)c(OCc2ccc(F)cc2)co1	none (no result: PrP UTR inh, PfHsp40 rescue, PrPC surface inh, BJeLR viability, RecA splice inh)
Cc1nnsc1C(=O)N1CCC(c2nn(C)c(=O)n2C2CC2)CC1	none (no result: PrP UTR inh, PfHsp40 rescue, PrPC surface inh, BJeLR viability, RecA splice inh)
CCCCCc1ccc(-c2cn(Cc3ccc(C(=O)c4ccccc4)cc3)nn2)cc1	none
COc1nn(C)cc1C(=O)Nc1sc2c(c1-c1nc(C)no1)CCOC2	none (no result: PrP UTR inh, PfHsp40 rescue, PrPC surface inh, BJeLR viability, RecA splice inh)
CN1CCC2(CC1)Oc1ccccc1C1CC(c3ccco3)=NN12 (stereo not drawn)	none (no result: PrP UTR inh, PfHsp40 rescue, PrPC surface inh, BJeLR viability, RecA splice inh)
Cc1ccc(-c2csc3ncnc(N4CCN(S(=O)(=O)c5cccs5)CC4)c23)cc1	PfHsp40 rescue 122 (no result: PrPC surface inh, BJeLR viability, RecA splice inh)
CC(=O)Nc1cccc(NC(=O)CSc2nc(CC(=O)Nc3ccc(C(C)=O)cc3)cs2)c1	none (no result: PrP UTR inh, PfHsp40 rescue, PrPC surface inh, BJeLR viability, RecA splice inh)
O=[N+]([O-])c1cc(S(=O)(=O)NC2=NCCCCC2)ccc1NCC1CCCCC1	SSB-PriA inh 41
Cc1ccc(S(=O)(=O)N2CCOCC2)cc1NC(=O)CNCc1ccccn1	SSB-PriA inh 44
CN1CCN(c2cc(N3CCCC3)ccc2[N+](=O)[O-])CC1	SSB-PriA inh 59 (no result: PrP UTR inh, PfHsp40 rescue, PrPC surface inh, BJeLR viability, RecA splice inh)
CC(C)N1CCN(c2ccc(OC[C@H]3CO[C@](Cn4cncn4)(c4ccc(Cl)cc4Cl)O3)cc2)CC1	PfHsp40 rescue 222 (no result: BJeLR viability, RecA splice inh)
Cc1cc(=O)oc2c1c(C)nn2-c1nn[nH]n1	SSB-PriA inh 58
CC(NC(=O)c1ccsc1)c1ccc(F)cc1 (stereo not drawn)	none (no result: PrP UTR inh, PfHsp40 rescue, PrPC surface inh, BJeLR viability, RecA splice inh)
O=P(Nc1ccccc1)(Nc1ccccc1)c1ccccc1	PfHsp40 rescue 43 (no result: BJeLR viability, RecA splice inh)
CCc1c(C)nc(-n2nc(C)cc2N)[nH]c1=O	SSB-PriA inh 93 (no result: PrP UTR inh, PfHsp40 rescue, PrPC surface inh, BJeLR viability, RecA splice inh)
Cc1ccc(Cc2cnc(NC(=O)CCCOc3ccc(Br)cc3)s2)cc1	none (no result: PrP UTR inh, PfHsp40 rescue, PrPC surface inh, BJeLR viability, RecA splice inh)
CCN(CC)S(=O)(=O)c1cccc(NN=C(C#N)C#N)c1	none (no result: PrP UTR inh, PfHsp40 rescue, PrPC surface inh, BJeLR viability, RecA splice inh)
CC(=NNC(=S)Nc1ccc(C)cc1)c1cc2ccccc2o1	SSB-PriA inh 38 (no result: PrP UTR inh, PfHsp40 rescue, PrPC surface inh, BJeLR viability, RecA splice inh)
O=P(CCCCCCCCCP(=O)(c1ccccc1)c1ccccc1)(c1ccccc1)c1ccccc1	RecA splice inh 60
Cc1[nH]n(-c2ncc(-c3ccccc3)s2)c(=O)c1C(c1ccc(Br)cc1)C(C#N)C#N (stereo not drawn)	none
Cc1c(N=Nc2c(O)[nH]c(=S)[nH]c2=O)c(=O)n(-c2ccccc2)n1C	SSB-PriA inh 53
CCc1ccc(C2=NNC(=Nc3cccc(S(=O)(=O)N(C)C)c3)SC2)cc1	SSB-PriA inh 42
O=C(NCCS(=O)(=O)N1CCN(c2ccccc2)CC1)c1ccccc1C(F)(F)F	none (no result: PrP UTR inh, PfHsp40 rescue, PrPC surface inh, BJeLR viability, RecA splice inh)
Cc1cc(C(=O)Nc2nc(-c3ccccn3)cs2)ccc1[N+](=O)[O-]	PfHsp40 rescue 73, SSB-PriA inh 47
Cn1ccnc1SCC1CCN(C(=O)c2ccc3c(c2)OCO3)CC1	none (no result: PrP UTR inh, PfHsp40 rescue, PrPC surface inh, BJeLR viability, RecA splice inh)
COc1ccc(C(=O)Oc2coc(CSc3nc(C)cs3)cc2=O)c(OC)c1	none (no result: PrP UTR inh, PfHsp40 rescue, PrPC surface inh, BJeLR viability, RecA splice inh)
O=C(CN1C(=O)C2CCCCC2C1=O)Nc1nc(-c2ccccn2)cs1 (stereo not drawn)	SSB-PriA inh 81
COc1cc(NC(=O)C2CC2)ccc1N1CCCCC1=O	none (no result: PrP UTR inh, PfHsp40 rescue, PrPC surface inh, BJeLR viability, RecA splice inh)
CCCN1CCCc2cc(CCNC(=O)COc3cccc(C)c3)ccc21	SSB-PriA inh 90 (no result: PrP UTR inh, PfHsp40 rescue, PrPC surface inh, BJeLR viability, RecA splice inh)
COC(=O)c1sc2ncn(CC(=O)NCCc3ccc(OC)c(OC)c3)c(=O)c2c1C	none
CC(C)(C)NC(=O)c1csc2nc(-c3ccc(F)cc3)cn12	none (no result: PrP UTR inh, PfHsp40 rescue, PrPC surface inh, BJeLR viability, RecA splice inh)
O=Nc1c(O)c2ccccc2c2ccccc12	RecA splice inh 41

Screening data from PubChem.
